PubChem BioAssay AID1159580 (chemical genetic matrix, 2015)
Values joined by “and” are separate entries in the source; they are usually repeats but may differ in a detail not shown here. Equal values may be shown once. The campaign covered roughly 5,500 compounds. About 2,000 (36%) were called active. Not shown: some 18% with an inconclusive outcome. Rule as the data show it: active = normalized growth mostly below about 0.91 (no sharp cut-off); inconclusive = no clear call, values can overlap the other calls; inactive = mostly above about 0.92. This is one part of the list.

Experiment: chemical genetic growth profiling, strain panel (AID 1159580);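 also: tested at 20 µM; growth read once vehicle control cultures reached saturation at 30 °C; 1 = growth at the plate median or of vehicle wells; lower values mean less growth of the strain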
Details: S. cerevisiae deletion strains, growth OD

Measured: normalized growth

Cn1nnnc1SCC1=C(C(=O)O)N2C(=O)C(NC(=O)C(OC=O)c3ccccc3)C2SC1 (stereo unspecified)
inactive: locus YAL021C, strain ccr4, stronger effect = lower value 1.02 | locus YAL026C, strain drs2, stronger effect = lower value 0.999 | locus YAL030W, strain snc1, stronger effect = lower value 1 | locus YBL061C, strain skt5, stronger effect = lower value 1.01 | locus YBR009C, strain hhf1, stronger effect = lower value 1.04 | locus YBR021W, strain FUR4, stronger effect = lower value 0.986 | locus YBR023C, strain chs3, stronger effect = lower value 0.998 | locus YBR171W, strain sec66, stronger effect = lower value 0.984 | locus YBR229C, strain ROT2, stronger effect = lower value 1 | locus YBR231C, strain swc5, stronger effect = lower value 1.01 | locus YBR279W, strain paf1, stronger effect = lower value 0.999 | locus YCL011C, strain gbp2, stronger effect = lower value 1 | locus YCL016C, strain dcc1, stronger effect = lower value 1 | locus YCL029C, strain bik1, stronger effect = lower value 1.03 | locus YCL061C, strain MRC1, stronger effect = lower value 0.991 | locus YCL069W, strain vba3, stronger effect = lower value 0.992 | locus YCR088W, strain abp1, stronger effect = lower value 0.998 | locus YDL005C, strain med2, stronger effect = lower value 0.991 | locus YDL035C, strain GPR1, stronger effect = lower value 1.01 | locus YDL040C, strain nat1, stronger effect = lower value 1 | locus YDL074C, strain BRE1, stronger effect = lower value 1.02 | locus YDL101C, strain DUN1, stronger effect = lower value 1.01 | locus YDL134C, strain PPH21, stronger effect = lower value 1.01 | locus YDL185W, strain tfp1, stronger effect = lower value 1.01 | locus YDL192W, strain arf1, stronger effect = lower value 1.02 | locus YDR001C, strain nth1, stronger effect = lower value 0.991 | locus YDR069C, strain doa4, stronger effect = lower value 1 | locus YDR101C, strain arx1, stronger effect = lower value 1.03 | locus YDR137W, strain rgp1, stronger effect = lower value 1.02 | locus YDR150W, strain NUM1, stronger effect = lower value 1 | locus YDR159W, strain sac3, stronger effect = lower value 0.979 | locus YDR162C, strain NBP2, stronger effect = lower value 1.01 | locus YDR195W, strain ref2 0.949 | locus YDR297W, strain sur2, stronger effect = lower value 0.992 | locus YDR318W, strain mcm21, stronger effect = lower value 1.02 | locus YDR334W, strain swr1, stronger effect = lower value 0.995 | locus YDR335W, strain msn5, stronger effect = lower value 1 | locus YDR388W, stronger effect = lower value 1.02 | locus YDR392W, strain spt3, stronger effect = lower value 0.995 | locus YDR502C, strain sam2, stronger effect = lower value 1.02 | locus YEL003W, strain gim4, stronger effect = lower value 1 | locus YEL037C, strain rad23, stronger effect = lower value 0.994 | locus YEL061C, strain CIN8 (second series), stronger effect = lower value 0.991 | locus YEL061C, strain CIN8, stronger effect = lower value 1 | locus YER015W, strain faa2, stronger effect = lower value 1 | locus YER016W, strain bim1, stronger effect = lower value 0.997 | locus YER110C, stronger effect = lower value 1.03 | locus YER111C, strain swi4, stronger effect = lower value 0.998 | locus YER155C, strain BEM2 (second series), stronger effect = lower value 0.977 | locus YER155C, strain BEM2, stronger effect = lower value 0.99 | locus YER167W, strain BCK2, stronger effect = lower value 1 | locus YFR010W, strain ubp6, stronger effect = lower value 0.995 | locus YGL078C, strain dbp3, stronger effect = lower value 1.03 | locus YGL086W, strain mad1, stronger effect = lower value 1.01 | locus YGL167C, strain pmr1, stronger effect = lower value 1 | locus YGL173C, strain kem1, stronger effect = lower value 0.997 | locus YGL227W, strain vid30, stronger effect = lower value 0.993 | locus YGL240W, strain doc1, stronger effect = lower value 0.978 | locus YGL248W, strain PDE1, stronger effect = lower value 1.01 | locus YGL253W, strain hxk2, stronger effect = lower value 1.01 | locus YGR078C, strain PAC10, stronger effect = lower value 0.994 | locus YGR135W, strain pre9, stronger effect = lower value 1.02 | locus YGR229C, strain SMI1, stronger effect = lower value 1.01 | locus YGR252W, strain gcn5, stronger effect = lower value 1.03 | locus YHR013C, strain ard1, stronger effect = lower value 1 | locus YHR027C, strain rpn1, stronger effect = lower value 0.995 | locus YHR030C, strain SLT2, stronger effect = lower value 0.999 and 1.01 | locus YHR079C, strain IRE1 (second series), stronger effect = lower value 1.02 | locus YHR079C, strain IRE1, stronger effect = lower value 0.985 | locus YHR094C, strain hxt1, stronger effect = lower value 1.03 | locus YHR129C, strain ARP1, stronger effect = lower value 0.998 | locus YHR142W, strain chs7, stronger effect = lower value 1.02 | locus YHR200W, strain rpn10, stronger effect = lower value 1.02 | locus YIL066C, strain RNR3, stronger effect = lower value 1 | locus YIL073C, strain SPO22, stronger effect = lower value 1.07 | locus YIL125W, strain kgd1, stronger effect = lower value 1.01 | locus YIR030C, strain dcg1, stronger effect = lower value 1.03 | locus YJL092W, strain hpr5, stronger effect = lower value 0.993 | locus YJL095W, strain BCK1 (second series), stronger effect = lower value 1.01 | locus YJL095W, strain BCK1, stronger effect = lower value 1 and 0.969 | locus YJL115W, strain asf1, stronger effect = lower value 0.985 | locus YJL129C, strain trk1, stronger effect = lower value 1 | locus YJL134W, strain LCB3, stronger effect = lower value 1 | locus YJL154C, strain vps35, stronger effect = lower value 1 | locus YJL164C, strain tpk1, stronger effect = lower value 1.01 | locus YJL166W, strain qcr8, stronger effect = lower value 1.01 | locus YJL168C, strain set2, stronger effect = lower value 1.01 | locus YJL187C, strain SWE1 (second series), stronger effect = lower value 1 | locus YJL187C, strain SWE1, stronger effect = lower value 0.986 | locus YJR043C, strain POL32, stronger effect = lower value 1.01 | locus YJR066W, strain TOR1, stronger effect = lower value 0.954
